Of roughly 7,900 targets only a part is listed; those with a hit were picked by preference. About 0.6% of all pairs of compound and target were hits.
Columns and labels:
Test in all cases: log2 fold change, soluble protein after heating vs DMSO (PISA); higher = thermal stabilisation; K562 cells, 10 uM, 30 min; active = over 0.2 and 3.5 SD of the protein, either way, in both replicates (recomputed)
bafetinib = compound: Cc1ccc(NC(=O)c2ccc(CN3CC[C@H](N(C)C)C3)c(C(F)(F)F)c2)cc1Nc1nccc(-c2cncnc2)n1 [bafetinib]
Summary of the method: (§1)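 K562 cells at 2×10^6 cells/mL were given 10 μM compound for 30 min. Aliquots then went through 3 min of heating across 48°C-58°C, were pooled, and were extracted in PBS with 0.5% NP-40 at 4°C, and the supernatant after 21,000xg for 90 min was quantified by TMTpro 16plex LC-MS/MS with channel sums equalised. Thermal stability relative to control samples, from duplicates, is given as log2 fold change.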

[1] = compound: Cc1cccc(CC(=O)N2CCc3c2ccc(-c2cn(C)c4ncnc(N)c24)c3F)n1
Summary of the method: as §1

nilotinib = compound: Cc1cn(-c2cc(NC(=O)c3ccc(C)c(Nc4nccc(-c5cccnc5)n4)c3)cc(C(F)(F)F)c2)cn1 [nilotinib]
Summary of the method: as §1

[2] = compound: Cc1nc(Nc2n[nH]c3c2CN(C(=O)N[C@H](CN(C)C)c2ccccc2)C3(C)C)c2sccc2n1
Summary of the method: as §1

dasatinib = compound: Cc1nc(Nc2ncc(C(=O)Nc3c(C)cccc3Cl)s2)cc(N2CCN(CCO)CC2)n1 [dasatinib]
Summary of the method: as §1

[3] = compound: Cc1ncc(-c2ccnc(Nc3ccc(S(C)(=O)=O)cc3)n2)n1C(C)C
Summary of the method: as §1

[4] = compound: Cn1cc(-c2ccc3c(c2)CCN3C(=O)Cc2cccc(C(F)(F)F)c2)c2c(N)ncnc21
Summary of the method: as §1

[5] = compound: Cn1cc(-c2ccc3nnc(C(F)(F)c4ccc5ncccc5c4)n3n2)cn1
Summary of the method: as §1

tipifarnib = compound: Cn1cncc1[C@@](N)(c1ccc(Cl)cc1)c1ccc2c(c1)c(-c1cccc(Cl)c1)cc(=O)n2C [tipifarnib]
Summary of the method: as §1

mubritinib = compound: FC(F)(F)c1ccc(/C=C/c2nc(COc3ccc(CCCCn4ccnn4)cc3)co2)cc1 [mubritinib]
Summary of the method: as §1

Measured: log2 fold change

MED25 isoform 3 (UniProt Q71SY5)
inactive: bafetinib 0.09 | [1] 0.217 | nilotinib -0.013 | [2] 0.003 | dasatinib -0.049 | [3] -0.09 | [4] -0.071 | [5] 0.076 | tipifarnib 0.054 | mubritinib -0.308

IGFBP4 (UniProt P22692)
Sequence of UniProt P22692 (P22692 whole entry, looked up): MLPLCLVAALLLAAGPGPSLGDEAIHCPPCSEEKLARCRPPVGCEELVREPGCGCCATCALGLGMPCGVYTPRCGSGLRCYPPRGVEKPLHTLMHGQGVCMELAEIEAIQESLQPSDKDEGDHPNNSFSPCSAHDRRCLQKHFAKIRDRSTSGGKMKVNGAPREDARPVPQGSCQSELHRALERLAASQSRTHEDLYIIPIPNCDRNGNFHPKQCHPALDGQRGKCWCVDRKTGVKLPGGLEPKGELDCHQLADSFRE
inactive: bafetinib -0.126 | [1] -0.173 | nilotinib 0.077 | [2] -0.06 | dasatinib 0.14 | [3] -0.007 | [4] 0.116 | [5] -0.102 | tipifarnib 0.033 | mubritinib -0.15

MIER1 isoform 12 (UniProt Q8N108)
inactive: bafetinib -0.016 | [1] 0.031 | nilotinib 0.012 | [2] -0.083 | dasatinib -0.028 | [3] -0.061 | [4] 0.056 | [5] -0.041 | tipifarnib -0.004 | mubritinib 0.052

IPO11 isoform 2 (UniProt Q9UI26)
inactive: bafetinib -0.056 | [1] 0.045 | nilotinib 0.012 | [2] -0.03 | dasatinib -0.049 | [3] 0.039 | [4] -0.008 | [5] -0.029 | tipifarnib -0.132 | mubritinib 0.069

LIMD1 (UniProt Q9UGP4)
inactive: bafetinib -0.143 | [1] 0.017 | nilotinib 0.023 | [2] -0.085 | dasatinib 0.001 | [3] -0.008 | [4] 0.021 | [5] -0.015 | tipifarnib -0.071 | mubritinib 0.012

KEAP1 (UniProt Q14145)
Sequence of UniProt Q14145 (Q14145 whole entry, looked up): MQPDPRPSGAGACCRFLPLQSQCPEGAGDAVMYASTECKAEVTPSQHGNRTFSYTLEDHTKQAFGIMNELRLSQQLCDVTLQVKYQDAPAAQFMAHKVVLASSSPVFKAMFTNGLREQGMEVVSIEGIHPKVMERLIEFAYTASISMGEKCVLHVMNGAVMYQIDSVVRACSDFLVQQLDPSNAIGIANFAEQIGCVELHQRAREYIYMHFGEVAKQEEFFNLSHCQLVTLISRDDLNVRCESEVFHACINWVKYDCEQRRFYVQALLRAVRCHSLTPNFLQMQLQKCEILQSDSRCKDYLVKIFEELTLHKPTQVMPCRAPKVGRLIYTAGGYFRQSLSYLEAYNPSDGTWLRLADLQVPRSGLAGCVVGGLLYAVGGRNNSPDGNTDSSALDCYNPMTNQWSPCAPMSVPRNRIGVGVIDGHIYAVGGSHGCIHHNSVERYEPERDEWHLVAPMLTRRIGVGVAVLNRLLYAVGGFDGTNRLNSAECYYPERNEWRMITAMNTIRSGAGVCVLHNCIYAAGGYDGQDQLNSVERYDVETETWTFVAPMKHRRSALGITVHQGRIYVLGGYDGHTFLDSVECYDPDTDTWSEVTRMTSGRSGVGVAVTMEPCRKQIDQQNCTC
inactive: bafetinib -0.057 | [1] 0.032 | nilotinib -0.108 | [2] -0.108 | dasatinib -0.027 | [3] 0.021 | [4] -0.085 | [5] -0.07 | tipifarnib -0.047 | mubritinib 0.037

MAP2K1 (UniProt Q02750)
inactive: bafetinib -0.026 | [1] -0.039 | nilotinib -0.015 | [2] -0.052 | dasatinib -0.063 | [3] 0.008 | [4] 0.023 | [5] 0.021 | tipifarnib -0.024 | mubritinib 0.015

KHDC4 (UniProt Q7Z7F0)
inactive: bafetinib -0.051 | [1] 0.057 | nilotinib 0.063 | [2] -0.054 | dasatinib -0.009 | [3] -0.053 | [4] -0.006 | [5] -0.053 | tipifarnib -0.133 | mubritinib 0.004

LDAH isoform 2 (UniProt Q9H6V9)
Sequence of UniProt Q9H6V9 (Q9H6V9 whole entry, looked up): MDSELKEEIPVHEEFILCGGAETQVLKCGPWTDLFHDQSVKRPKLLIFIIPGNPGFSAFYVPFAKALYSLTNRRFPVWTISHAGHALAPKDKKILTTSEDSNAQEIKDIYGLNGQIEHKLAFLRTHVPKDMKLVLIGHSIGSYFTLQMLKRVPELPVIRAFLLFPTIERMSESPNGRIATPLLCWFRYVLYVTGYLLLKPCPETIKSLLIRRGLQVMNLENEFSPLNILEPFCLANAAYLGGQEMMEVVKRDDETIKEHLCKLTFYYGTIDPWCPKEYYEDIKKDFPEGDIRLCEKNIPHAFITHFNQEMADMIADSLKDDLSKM
inactive: bafetinib -0.188 | [1] -0.027 | nilotinib 0.175 | [2] -0.122 | dasatinib -0.215 | [3] -0.035 | [4] 0.082 | [5] -0.025 | tipifarnib 0.076 | mubritinib 0.094

ILF2 (UniProt Q12905)
inactive: bafetinib 0.093 | [1] -0.012 | nilotinib -0.011 | [2] 0.251 | dasatinib 0.121 | [3] 0.3 | [4] -0.151 | [5] -0.084 | tipifarnib 0.006 | mubritinib -0.071

MCU (UniProt Q8NE86)
inactive: bafetinib -0.173 | [1] 0.032 | nilotinib -0.017 | [2] 0.128 | dasatinib -0.055 | [3] -0.026 | [4] -0.03 | [5] 0 | tipifarnib -0.005 | mubritinib 0.024

MIEN1 (UniProt Q9BRT3)
Sequence of UniProt Q9BRT3 (Q9BRT3 whole entry, looked up): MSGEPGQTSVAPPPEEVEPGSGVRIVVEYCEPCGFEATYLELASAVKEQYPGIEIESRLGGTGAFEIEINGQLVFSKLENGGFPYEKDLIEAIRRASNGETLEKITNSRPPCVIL
inactive: bafetinib 0.023 | [1] -0.013 | nilotinib -0.029 | [2] -0.037 | dasatinib -0.041 | [3] -0.08 | [4] 0.08 | [5] 0.139 | tipifarnib 0.083 | mubritinib 0.018

MFN2 (UniProt O95140)
Sequence of UniProt O95140 (O95140 whole entry, looked up): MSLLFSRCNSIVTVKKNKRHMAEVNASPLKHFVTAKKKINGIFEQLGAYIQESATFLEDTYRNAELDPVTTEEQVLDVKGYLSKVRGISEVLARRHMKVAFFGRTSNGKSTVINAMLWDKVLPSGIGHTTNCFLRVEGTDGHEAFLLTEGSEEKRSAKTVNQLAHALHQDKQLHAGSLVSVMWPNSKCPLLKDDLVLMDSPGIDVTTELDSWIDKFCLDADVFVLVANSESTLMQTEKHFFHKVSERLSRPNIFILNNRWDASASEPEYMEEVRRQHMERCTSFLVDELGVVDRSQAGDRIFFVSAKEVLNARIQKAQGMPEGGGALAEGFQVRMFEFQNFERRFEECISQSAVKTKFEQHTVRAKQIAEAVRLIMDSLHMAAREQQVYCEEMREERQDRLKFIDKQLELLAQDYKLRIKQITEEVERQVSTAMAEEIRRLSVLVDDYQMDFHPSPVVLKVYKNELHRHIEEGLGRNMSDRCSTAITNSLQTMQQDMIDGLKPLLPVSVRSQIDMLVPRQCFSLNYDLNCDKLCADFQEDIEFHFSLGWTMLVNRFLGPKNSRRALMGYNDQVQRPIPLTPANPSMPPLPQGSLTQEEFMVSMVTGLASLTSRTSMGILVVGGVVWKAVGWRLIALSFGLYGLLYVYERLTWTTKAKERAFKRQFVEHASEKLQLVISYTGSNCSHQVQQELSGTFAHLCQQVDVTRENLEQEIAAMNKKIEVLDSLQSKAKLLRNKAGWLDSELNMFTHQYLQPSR
inactive: bafetinib -0.106 | [1] 0.068 | nilotinib -0.002 | [2] -0.022 | dasatinib -0.024 | [3] -0.01 | [4] -0.004 | [5] 0.018 | tipifarnib -0.004 | mubritinib 0.019

MAP2K2 (UniProt P36507)
inactive: bafetinib -0.081 | [1] 0.007 | nilotinib -0.003 | [2] -0.154 | dasatinib -0.092 | [3] -0.018 | [4] 0.023 | [5] 0.098 | tipifarnib 0.015 | mubritinib 0.017

MAGEA8 (UniProt P43361)
Sequence of UniProt P43361 (P43361 whole entry, looked up): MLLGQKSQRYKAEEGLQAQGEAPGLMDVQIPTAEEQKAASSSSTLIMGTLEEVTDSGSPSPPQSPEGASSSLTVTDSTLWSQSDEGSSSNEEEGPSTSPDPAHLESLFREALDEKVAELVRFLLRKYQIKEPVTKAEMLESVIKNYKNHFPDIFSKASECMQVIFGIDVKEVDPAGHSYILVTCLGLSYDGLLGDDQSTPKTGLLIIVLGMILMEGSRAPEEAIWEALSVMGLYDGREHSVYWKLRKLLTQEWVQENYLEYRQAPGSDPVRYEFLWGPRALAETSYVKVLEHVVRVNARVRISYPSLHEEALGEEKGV
inactive: bafetinib 0.022 | [1] -0.265 | [2] -0.207 | dasatinib 0.019 | [3] 0.016 | [4] 0.008 | [5] -0.003 | tipifarnib -0.01
active: nilotinib -0.372

IPP (UniProt Q9Y573)
inactive: bafetinib -0.225

MAP4 (UniProt P27816)
inactive: bafetinib 0.008 | [1] 0.005 | nilotinib 0.008 | [2] 0.008 | dasatinib 0.049 | [3] -0.01 | [4] -0.033 | [5] -0.029 | tipifarnib 0 | mubritinib -0.007

KIFBP (UniProt Q96EK5)
inactive: bafetinib 0.006 | [1] 0.094 | nilotinib -0.162 | [2] -0.079 | dasatinib -0.114 | [3] -0.004 | [4] -0.084 | [5] -0.046 | tipifarnib -0.063 | mubritinib -0.078

KNTC1 (UniProt P50748)
inactive: bafetinib -0.013 | [1] 0.043 | nilotinib -0.064 | [2] -0.026 | dasatinib -0.047 | [3] 0.042 | [4] -0.073 | [5] 0 | tipifarnib -0.108 | mubritinib 0.004

KDM5D isoform 3 (UniProt Q9BY66)
Sequence of UniProt Q9BY66 (Q9BY66 whole entry, looked up): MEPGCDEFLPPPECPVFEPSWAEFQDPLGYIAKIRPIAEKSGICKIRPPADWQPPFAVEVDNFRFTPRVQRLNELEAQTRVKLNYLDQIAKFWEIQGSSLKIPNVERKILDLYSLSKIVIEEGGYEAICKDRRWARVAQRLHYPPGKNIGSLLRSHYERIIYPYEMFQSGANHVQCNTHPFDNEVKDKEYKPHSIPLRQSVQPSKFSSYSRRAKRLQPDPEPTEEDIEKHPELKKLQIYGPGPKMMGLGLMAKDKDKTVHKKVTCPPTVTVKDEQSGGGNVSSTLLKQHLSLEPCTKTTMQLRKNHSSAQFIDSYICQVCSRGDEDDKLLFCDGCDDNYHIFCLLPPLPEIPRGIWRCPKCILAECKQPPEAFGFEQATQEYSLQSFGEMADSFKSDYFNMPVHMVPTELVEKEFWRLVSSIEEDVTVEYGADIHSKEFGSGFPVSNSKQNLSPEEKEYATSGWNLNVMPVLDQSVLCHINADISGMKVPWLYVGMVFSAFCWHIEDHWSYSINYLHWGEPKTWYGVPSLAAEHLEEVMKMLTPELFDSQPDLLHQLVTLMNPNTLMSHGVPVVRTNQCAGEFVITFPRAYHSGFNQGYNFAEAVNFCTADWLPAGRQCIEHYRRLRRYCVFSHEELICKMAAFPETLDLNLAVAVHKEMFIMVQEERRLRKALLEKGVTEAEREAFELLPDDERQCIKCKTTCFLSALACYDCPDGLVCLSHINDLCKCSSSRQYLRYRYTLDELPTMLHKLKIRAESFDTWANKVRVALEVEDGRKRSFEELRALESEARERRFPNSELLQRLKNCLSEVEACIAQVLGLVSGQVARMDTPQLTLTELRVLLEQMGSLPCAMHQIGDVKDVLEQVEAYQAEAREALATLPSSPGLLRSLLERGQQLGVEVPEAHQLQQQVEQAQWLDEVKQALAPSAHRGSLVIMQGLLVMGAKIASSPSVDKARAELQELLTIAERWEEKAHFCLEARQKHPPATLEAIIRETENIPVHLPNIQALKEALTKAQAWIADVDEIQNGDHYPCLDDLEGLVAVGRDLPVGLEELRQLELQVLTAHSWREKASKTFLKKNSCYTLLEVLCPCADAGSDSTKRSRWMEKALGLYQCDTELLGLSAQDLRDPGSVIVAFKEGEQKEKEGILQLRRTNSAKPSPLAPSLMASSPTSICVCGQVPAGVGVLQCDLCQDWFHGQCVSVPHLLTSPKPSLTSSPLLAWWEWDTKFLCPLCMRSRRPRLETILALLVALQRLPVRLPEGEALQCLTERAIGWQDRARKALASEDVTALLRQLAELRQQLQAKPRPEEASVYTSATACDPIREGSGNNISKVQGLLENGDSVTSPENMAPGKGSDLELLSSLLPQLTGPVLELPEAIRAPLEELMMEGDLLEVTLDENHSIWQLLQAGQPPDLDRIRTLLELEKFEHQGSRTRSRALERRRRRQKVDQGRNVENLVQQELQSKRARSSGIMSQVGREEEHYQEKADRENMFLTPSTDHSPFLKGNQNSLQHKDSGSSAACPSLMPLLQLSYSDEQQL
inactive: bafetinib 0.208 | [1] -0.049 | nilotinib 0.089 | [2] -0.054 | dasatinib -0.289 | [3] -0.047 | [4] -0.026 | [5] 0.058 | tipifarnib -0.044 | mubritinib 0.203

MAGEC2 (UniProt Q9UBF1)
inactive: bafetinib -0.024 | [1] -0.065 | nilotinib -0.02 | [2] 0.021 | dasatinib 0.059 | [3] 0 | [4] -0.056 | [5] -0.07 | tipifarnib -0.02 | mubritinib -0.015

LAMP2 (UniProt P13473)
inactive: bafetinib -0.124 | [1] -0.051 | nilotinib 0.002 | [2] -0.014 | dasatinib 0.017 | [3] 0.014 | [4] 0.048 | [5] 0.035 | tipifarnib 0.14 | mubritinib 0.017

JMJD6 isoform 3 (UniProt Q6NYC1)
inactive: bafetinib -0.067 | [1] 0.06 | nilotinib -0.011 | [2] -0.254 | dasatinib -0.009 | [3] -0.098 | [4] -0.008 | [5] -0.047 | tipifarnib 0.036 | mubritinib -0.065

KDM3B (UniProt Q7LBC6)
inactive: bafetinib -0.005 | [1] 0.038 | nilotinib -0.009 | [2] -0.098 | dasatinib -0.136 | [3] 0.042 | [4] -0.032 | [5] 0.006 | tipifarnib 0.018 | mubritinib 0.002

MEAK7 (UniProt Q6P9B6)
inactive: bafetinib -0.094 | [1] 0.042 | nilotinib 0.024 | [2] -0.036 | dasatinib -0.078 | [3] 0.025 | [4] 0.02 | [5] -0.03 | tipifarnib -0.022 | mubritinib 0.052

MAPK14 (UniProt Q16539)
Sequence of UniProt Q16539 (Q16539 whole entry, looked up): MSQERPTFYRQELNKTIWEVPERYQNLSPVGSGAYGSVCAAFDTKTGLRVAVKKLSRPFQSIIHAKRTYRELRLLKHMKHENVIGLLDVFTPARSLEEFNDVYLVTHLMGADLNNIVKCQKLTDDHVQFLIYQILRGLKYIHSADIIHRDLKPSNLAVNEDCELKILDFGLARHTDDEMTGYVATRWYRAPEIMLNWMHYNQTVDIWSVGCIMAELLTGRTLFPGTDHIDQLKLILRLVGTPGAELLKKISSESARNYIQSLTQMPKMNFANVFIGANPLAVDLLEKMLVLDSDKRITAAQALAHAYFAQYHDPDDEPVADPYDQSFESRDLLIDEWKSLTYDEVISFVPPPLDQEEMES
active: bafetinib 1.65 | nilotinib 1.68 | dasatinib 1.05
inactive: [1] -0.092 | [2] 0.123 | [3] 0.071 | [4] 0.107 | [5] 0.014 | tipifarnib -0.102 | mubritinib 0

MEPCE (UniProt Q7L2J0)
Sequence of UniProt Q7L2J0 (Q7L2J0 whole entry, looked up): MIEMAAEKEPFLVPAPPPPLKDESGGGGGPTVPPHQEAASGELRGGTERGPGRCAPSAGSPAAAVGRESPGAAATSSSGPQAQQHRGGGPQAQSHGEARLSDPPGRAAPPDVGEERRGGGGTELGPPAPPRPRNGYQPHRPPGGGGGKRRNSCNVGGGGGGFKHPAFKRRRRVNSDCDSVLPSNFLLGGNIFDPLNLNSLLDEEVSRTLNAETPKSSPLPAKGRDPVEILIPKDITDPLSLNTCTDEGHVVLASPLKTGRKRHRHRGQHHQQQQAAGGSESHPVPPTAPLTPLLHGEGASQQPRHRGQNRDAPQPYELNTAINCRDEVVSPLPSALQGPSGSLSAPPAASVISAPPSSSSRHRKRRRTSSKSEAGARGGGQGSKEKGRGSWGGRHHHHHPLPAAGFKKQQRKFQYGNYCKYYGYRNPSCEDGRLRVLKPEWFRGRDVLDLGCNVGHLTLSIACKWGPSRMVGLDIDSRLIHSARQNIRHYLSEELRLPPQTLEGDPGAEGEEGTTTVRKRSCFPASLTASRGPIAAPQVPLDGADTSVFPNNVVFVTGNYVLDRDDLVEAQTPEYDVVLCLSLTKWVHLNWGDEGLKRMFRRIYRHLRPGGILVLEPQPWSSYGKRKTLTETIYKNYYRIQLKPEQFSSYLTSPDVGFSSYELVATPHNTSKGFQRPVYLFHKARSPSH
inactive: bafetinib -0.12 | [1] 0.065 | nilotinib 0 | dasatinib -0.116 | [3] -0.123 | [4] 0.023 | [5] 0.061 | tipifarnib 0.029 | mubritinib -0.018
active: [2] -0.337

MAPKAPK3 (UniProt Q16644)
inactive: bafetinib 0.258 | [1] 0 | nilotinib 0.281 | [2] -0.03 | dasatinib 0.002 | [3] -0.032 | [4] -0.005 | [5] 0 | tipifarnib -0.048 | mubritinib -0.04

KPNB1 (UniProt Q14974)
inactive: bafetinib 0.029 | [1] 0.029 | nilotinib -0.129 | [2] -0.09 | dasatinib -0.072 | [3] -0.018 | [4] -0.09 | [5] -0.045 | tipifarnib -0.12 | mubritinib 0.019

LEMD2 (UniProt Q8NC56)
inactive: bafetinib -0.036 | [1] -0.008 | nilotinib -0.035 | [2] -0.123 | dasatinib -0.079 | [3] 0.011 | [4] 0.089 | [5] 0.008 | tipifarnib -0.045 | mubritinib -0.021

Source: the supplement of paper PMC10849652
